This passage reports max response and Potency results from PubChem BioAssay AID652283 (National Center for Advancing Translational Sciences (NCATS), 2013).

The structures appear in SMILES notation. Results filed as inconclusive are left out. Active and inactive are the calls of the source. The call rests on the fitted dose curve; in most records, active means well fitted inhibition curve with a large enough effect; inconclusive means small, poorly fitted or top-dose-only effect; inactive means no such curve, though single readings can be large or run the other way.

The nature of the assay: qHTS Assay for Lipid Storage Modulators: COS7 Assay against Probe and Analogs. The note with it: COS7 lipid droplet area, BODIPY imaging, 18 h. From the text: Storing lipids as a reservoir for energy or the anabolism of elementary metabolites is a common feature of probably all cells and is conserved from bacteria to humans. The universal cellular lipid storage organelle is the so-called lipid storage droplet (LD). Although ubiquitous, LDs share a simple structure composed of a hydrophobic core that harbors the storage lipids, which is shielded by a droplet-specific phospholipid monolayer to which proteins are attached. The current model of LD biogenesis involves an incorporation of the lipid core into the membrane leaflets of the endoplasmic reticulum (ER) followed by a subsequent budding-like maturation of a LD, which ultimately pinches off. Once released, LD volume can increase by localized lipogenesis or fusion of existing droplets. Storage lipids are re-mobilized enzymatically by lipase activity. Lipase regulation in the adipocyte is heavily studied and involves multiple components including catecholamine signaling, the LD-associated proteins Perilipin and comparative gene identification-58 (CGI-58) and at least two lipases named hormone sensitive lipase (HSL) and adipocyte triglyceride lipase (ATGL). LD regulation outside of the adipocyte is poorly understood and only few components are known. However, there is an urgent need to learn more about ectopic fat depots as mislocalized storage of lipids, for example in the liver or muscle, is an eminent health problem associated with insulin resistance or the metabolic syndrome. We developed a laser-scanning cytometer assay to enable 1,536-well screening and combined the results of the small molecules screen with an RNAi database based on lipid storage. In this assay we tested analogs of the probe against a mammalian cell line (COS7), to see if these small molecules could disrupt lipid storage. NIH Molecular Libraries Probe Production Centers Network [MLPCN] NIH Chemical Genomics Center [NCGC] MLPCN Grant: MH085686 Assay Submitter (PI): Mathias Beller, Max-Planck-Institut fur Biophysikalische Chemie
COS7 cells were obtained from ATCC (CRL-1651), 5500 cells/well were dispensed into Corning 96 well imaging plate (catalog # 3340), and cultured in 100 uL of 1:1 DMEM medium (PAA) contain 10% fetal bovine serum (FBS) for 24 hours at 37 degrees C, 95% humidity, and 5% CO2. The medium was exchanged for compound treatment. Compound treatment occurred in 150 microL serum reduced medium (5% FBS) and 0.2% DMSO in presence of 400 microM oleic acid for 17-18 h. Cells were then fixed (3.7 % formaldehyde in PBS, 5 min), permeabilized (0.1% Triton X100, 5 min) and washed three times with PBS. Lipid droplets (1:2000 BODIPY 493/503) and nuclei (1:1000 Hoechst 33342) were stained for 1h. Imaging was performed in a Zeiss Axiovert automatic microscope. Number of lipid droplet accumulated in […] cells were analyzed using visual examination of the microscopic images and additional quantification by image segmentation using Cell Profiler.
(In general: qHTS replaces the single test concentration by a dilution series.)
In the case of `CCOc1ccc(CCNC(=O)c2cc3ccncc3n2Cc2cccc(C)c2)cc1OCC`, the max response is -1.73% (inactive).

`CCOc1ccc(CCNC(=O)c2ccccc2)cc1OCC`: the max response was -7.94% (inactive).

`CCOc1ccc(CCNC(=O)c2cc3cnccc3n2Cc2cccc(C)c2)cc1OCC`: the max response was -13.8% (inactive).

In the case of `CCOc1ccc(CCNC(=O)c2cc3cccnc3n2Cc2cccc(C)c2)cc1OCC`, the max response is 0% (inactive).

Take `CCOc1ccc(CCNC(=O)c2cc3sccc3n2Cc2ccc(F)cc2F)cc1OCC`: the Potency was 1.18 µM (active).

For `CCOc1ccc(CCNC(=O)c2cc3ccccc3n2Cc2cccc(C)c2)cc1OCC`, the Potency is 0.264 µM (active).

Regarding `CCOC(=O)C1CCN(C(=O)C2(NC(=O)Nc3ccccc3Cl)CCCC2)CC1`, the Potency is 5.87 µM (active).

As to `CCOc1ccc(CCNC(=O)c2cc3ncccc3n2Cc2cccc(C)c2)cc1OCC`, the max response was 6.92% (inactive).

For `CCOc1ccc(CCNC(=O)c2cc3ccccc3n2CCN2CCOCC2)cc1OCC`, the Potency was 5.26 µM (active).

As to `CCOc1ccc(CCNC(=O)c2cc3ccccc3n2Cc2ccccn2)cc1OCC`, the Potency was 1.66 µM (active).

Consider `CCOc1ccc(CCNC(=O)c2cc3ccccc3n2Cc2cccc(C)n2)cc1OCC`, for which the Potency was 0.59 µM (active).

As for `CCOc1ccc(CCNC(=O)c2cc3ccncc3n2Cc2cccc(C)n2)cc1OCC`, the max response is -22.2% (inactive).

Turning to `CCOc1ccc(CCNC(=O)c2cc3ncccc3n2Cc2cccc(C)n2)cc1OCC`, the max response was -5.54% (inactive).

On to `CCOc1ccc(CCNC(=O)c2cc3cnccc3n2Cc2cccc(C)n2)cc1OCC`, for which the max response is -1.53% (inactive).

Take `CCOc1ccc(CCNC(=O)c2ccc(C(=O)c3ccccc3)cc2)cc1OCC`: the max response was -5.7% (inactive).
